Shown are actives, neighbours in structure and some others; about 10% of the full set was active somewhere.
ALDH1A1 block = blocks purified human ALDH1A1 activity | P00352 | Purified ALDH1A1, NADH fluorescence, propionaldehyde substrate | Potency, µM (doses to about 75.3 µM), without a hit: at the top dose activity, negative = inhibition, actives largely listed as inhibitors | 7.3% of 220,000 active; active = well fitted inhibition curve with a large enough effect, not every such curve was filed as active; inconclusive = small, poorly fitted or top-dose-only effect, or another doubt; inactive = no such curve, though single readings can be large or run the other way;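 also: potency is read from the fitted curve at half-maximal effect; plate controls were no enzyme wells and a reference inhibitor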
GLA inh pH 4.5 = alpha-galactosidase A (human) inhibition, pH 4.5; activity change, negative = inhibition, % at 105 µM; purified enzyme, 4-MU-alpha-Gal fluorescence, pH 4.5; 230,000 tested, under 10 active; AID 1467;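 also: 0% = full activity with enzyme and -100% = basal without enzyme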
Target sequence (P06280 whole entry, looked up): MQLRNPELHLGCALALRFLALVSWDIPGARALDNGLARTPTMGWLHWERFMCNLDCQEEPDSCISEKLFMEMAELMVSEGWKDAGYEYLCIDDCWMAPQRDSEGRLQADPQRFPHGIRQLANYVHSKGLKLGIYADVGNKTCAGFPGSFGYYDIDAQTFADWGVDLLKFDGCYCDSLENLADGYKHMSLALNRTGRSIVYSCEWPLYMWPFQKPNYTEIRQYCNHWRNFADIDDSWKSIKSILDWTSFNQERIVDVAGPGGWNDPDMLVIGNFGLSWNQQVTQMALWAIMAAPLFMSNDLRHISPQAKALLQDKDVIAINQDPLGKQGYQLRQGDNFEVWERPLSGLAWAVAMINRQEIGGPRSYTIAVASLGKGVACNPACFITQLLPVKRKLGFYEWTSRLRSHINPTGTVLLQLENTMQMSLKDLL
ALOX12 inhib = blocks human 12-lipoxygenase activity | P18054 | Potency, µM (top dose mostly 57.1 µM), without a hit: top-dose activity change, negative = inhibition, hits mostly inhibitors | AID 1452 | purified 12-hLO, xylenol orange hydroperoxide absorbance | 0.12% of 150,000 active; also: potency is read from the fitted curve at half-maximal effect; nearly all actives have a fitted effect of over 55% in size
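Xylenol orange chromogenic assay: hydroperoxide from 12hLO oxidises Fe(II), giving red-shifted Fe(III)-XO absorbance. Conditions: 150 nM enzyme, 40 uM arachidonic acid, 25 mM Hepes pH 7.0, 0.01% Triton X-100, 30 min, room temperature.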
HPGD block = HPGD (human) dehydrogenase inhibition. AID 894. P15428. 4.3% of 150,000 active. purified HPGD, NADH fluorescence kinetic, PGE2 substrate. Potency, µM, for the others: top-dose activity change, negative = inhibition, most hits filed as inhibitors; active = well fitted inhibition curve with a large enough effect, not every such curve was filed as active; inconclusive = small, poorly fitted or top-dose-only effect, or another doubt; inactive = no such curve, though single readings can be large or run the other way; also: potency is read from the fitted curve at half-maximal effect
Target sequence (P15428 whole entry, looked up): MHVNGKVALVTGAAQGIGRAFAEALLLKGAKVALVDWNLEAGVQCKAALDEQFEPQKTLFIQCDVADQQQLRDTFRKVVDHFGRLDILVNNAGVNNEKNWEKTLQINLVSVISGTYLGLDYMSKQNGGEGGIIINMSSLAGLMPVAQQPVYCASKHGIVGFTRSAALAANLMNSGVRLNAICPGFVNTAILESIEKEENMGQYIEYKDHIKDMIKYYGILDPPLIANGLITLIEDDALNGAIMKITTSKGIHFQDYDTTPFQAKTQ
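20 nM HPGD preincubated 15 min at room temperature with compound in 50 mM Tris-HCl pH 8, 0.01% Tween 20. Started with 1 mM NAD+ and 30 uM prostaglandin E2; NADH fluorescence (360/450 nm) read 5 times over 30-s intervals, last minus first.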
PNC inhibitor = blocks assembly of the perinucleolar compartment. PC3M PTB-GFP, PNC prevalence imaging, 16 h; active compounds read low. AID 2417. 3.1% of 140,000 active. activity change (PNC), negative = inhibition, % at 10 µM;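 active = readout at or below -70, meaning at least 70% loss of cells showing the perinucleolar compartment, a nuclear body marking cancer cells; inconclusive = readout between -30 and a set limit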;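 also: plate controls were DMSO wells for no effect and camptothecin positive control wells for full effect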
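PC3M cells stably expressing PTB-GFP, 750–1000 cells/well, treated 16 h at 37 °C with compound (23 nl of library stock), in duplicate. After paraformaldehyde fixation and Hoechst stain, imaged at 20x; PNC prevalence scored by image analysis.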
aGal spleen mod = inhibitors or activators of human alpha-galactosidase in spleen homogenate; P06280; human spleen homogenate, 4MU-alpha-Gal fluorescence, 40 min; Potency, µM (highest dose often 80 µM), for the others: top-dose activity change, negative = inhibition, hits mostly inhibitors; 0.008% of 240,000 active; AID 2107;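 also: potency is read from the fitted curve at half-maximal effect; 0% = enzyme with vehicle and -100% = no enzyme basal signal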
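qHTS titration in buffer at pH 5.0. Alpha-galactosidase activity in spleen homogenate was measured via 4-methylumbelliferone release from 1 mM fluorogenic substrate after 40 min at 37C and a pH 10 stop. AC50 came from Hill fits of control-normalized data.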
Starred values were filed as active, the others as inactive; u = inconclusive; x = no result shown; [ ] = another dose, or the depositor's remark. Unless noted, calls follow the shape of the dose curve; as a rule, active = well fitted curve in the direction sought with a large enough effect; inconclusive = small, poorly fitted or top-dose-only effect, or another doubt; inactive = no such curve, though single readings can be large; an effect the other way counts as inactive or inconclusive. Unless noted, % is scaled to controls: 0 for no effect and ±100 for the full control effect.

SMILES | ALDH1A1 block | GLA inh pH 4.5 | ALOX12 inhib | HPGD block | PNC inhibitor | aGal spleen mod
Cc1sc2ncnc(OCC(=O)N3CCN(C(=O)c4ccco4)CC3)c2c1C | 3.2µM* | 1 | x | x | x | 5%
COc1ccc2[nH]cc(C(=O)CN3CCCCC3)c2c1 | -16% | -7 | 0% | -12% | 21 | -7%
C=CCn1c(-c2cc(OC)cc(OC)c2)n[nH]c1=S | 22µM* | 1 | -4% | -28% | -28 | -4%
Nc1nonc1-n1nnc(C(=O)c2ccccc2)c1-c1ccccc1 | 2.8µM* | -9 | -12% | -12% | u | -5%
CC(C)Cn1c(SCC(=O)N2CCN(S(=O)(=O)c3ccccc3)CC2)nc2ccccc21 | 13µM* | -19 | -5% | -10% | 7 | -12%
N#Cc1c(-c2ccccc2)nc(SCC(=O)Nc2ccccc2)[nH]c1=O | -2% | 0 | 0% | -25% | 31 | 0%
COc1ccc(C2NC(=S)NC(O)(C(F)(F)F)C2C(=O)c2cccs2)cc1 (stereo not given) | 10µM* | 5 | 0% | 2% | 17 | 3%
COc1ccc(CC(=O)N2CC(C)CC(C)C2)cc1 (stereo not given) | u | 2 | 14% | 28µM* | 57 | -11%
CCCCC(CC)CNC(=O)CCS(=O)(=O)c1cccc2nonc12 (stereo not given) | u | -3 | -1% | -7% | u | 8%
O=C(O)Cn1nc(C(F)(F)F)c2c1CCCC2 | 9% | 2 | x | x | x | 4%
Cc1sc2ncnc(SCC(=O)N3CCCC3=O)c2c1C | 0.1µM* | 0 | -3% | 25µM* | -97* | 5%
Cc1ccc(-c2cc(C3C4C=CCC(C)C4C(=O)N3Cc3ccccc3)ccc2F)cc1 (stereo not given) | x | x | x | x | x | -1%
CCOc1c(Br)cc(CNc2ccc3c(c2)OCCO3)cc1OC | 2% | 4 | -4% | u | -98* | 2%
CN1C(=O)c2ccc(C(=O)NC3CCCCC3)cc2C1=O | u | 5 | 5% | -11% | 16 | 23%
COc1cc(/C=C2\SC(=S)N(Nc3ccccc3)C2=O)cc(OC)c1OC | 7.1µM* | -4 | -25% | -17% | -3 | -28%
S=C(Nc1ccccn1)c1ccccn1 | 3.5µM* | 1 | -5% | 8.9µM* | 26 | -4%
O=C(CSc1ccc(Cl)cc1)N1CCN(c2ccc([N+](=O)[O-])cc2Cl)CC1 | 20µM* | -4 | -16% | -6% | 12 | -13%
O=C(Nc1cccc(F)c1)N1CC[C@@]2(CCCN(C(=O)c3ccco3)C2)C1 | u | x | 2% | 5% | x | 3%
O=C(CSc1nnc(C2COc3ccccc3O2)o1)N1CCCC1 (stereo not given) | u | 13 | x | x | x | 11%
Clc1c(-c2ccccc2)nnn1-c1ccccc1 | 3% | -16 | 3% | -22% | -10 | -1%
N#CCCN(C(=O)CN1C(=O)NC2(CCCC2)C1=O)c1ccccc1F | 7.9µM* | 7 | 6% | -10% | 37 | 10%
CCNS(=O)(=O)c1cccc(C(=O)c2c(C)cc3ccccn23)c1 | 2% | 0 | -6% | -13% | -90* | 5%
CN(C(=O)COC(=O)c1ccc2c(c1)NC(=O)CS2)C1CCS(=O)(=O)C1 (stereo not given) | 5% | -2 | -2% | -8% | 29 | 10%
O=[N+]([O-])c1cc(Oc2cccnc2)cc([N+](=O)[O-])c1 | -1% | 3 | 1% | -10% | 23 | 0%
C=C(C)CN=C1NN=C(c2cc(C)n(-c3ccc(C)cc3)c2C)CS1 | 13µM* | -2 | -6% | -26% | 7 | -10%
SMILES | ALDH1A1 block | GLA inh pH 4.5 | ALOX12 inhib | HPGD block | PNC inhibitor | aGal spleen mod
Cc1[nH]c2ccccc2c1C(=O)CSC(=S)N1CCCCC1 | u | -9 | -4% | 25µM* | 2 | -1%
COc1cccc(NC(=S)N2CCn3c(nc4ccccc43)C2)c1 | -11% | -5 | x | x | x | 1%
CC(C)N1CCN(c2ccc(C(=O)c3c(-c4ccc(O)cc4)sc4cc(O)ccc34)cc2)CC1 | x | x | x | x | x | -9%
O=C(/C=C/c1ccc(S(=O)(=O)N2CCOCC2)cc1)NCc1ccc(Cl)cc1 | 12% | -8 | 2% | -7% | 32 | 0%
CC(=O)Nc1ccc(CN2CCCC(C(=O)c3ccc(C(F)(F)F)cc3)C2)cc1 (stereo not given) | 9% | 0 | x | x | x | -8%
O=C(O)CCC(=O)Nc1ccccc1C(=O)NCc1ccccc1 | 9% | -26 | 0% | 3% | 33 | -1%
C=CC1CO1 (stereo not given) | 14% | x | -1% | 1% | x | -1%
Cc1sc(NC(=S)NC(=O)C(C)(C)C)c(C(N)=O)c1C | 7.9µM* | -5 | -4% | u | 14 | -8%
Cc1cc(C)c(C#N)c(SCc2ccccc2)n1 | u | -1 | -1% | -15% | 25 | 16%
COc1ccc(Oc2ncc3nc(-c4ccc(OC)cc4)c(=O)n(C4CC4)c3n2)cc1 | u | x | x | x | x | -10%
CNC(=S)N/N=C/c1cn(CCOc2cccc(OC)c2)c2ccccc12 | u | -14 | u | 16µM* | 16 | 4%
CSCC[C@H](NC(=O)[C@@H]1CCCN1C(=O)CNC(=O)[C@H](CCCCN)NC(=O)[C@H](Cc1cnc[nH]1)NC(=O)[C@H](CO)NC(=O)[C@H](CC(C)C)NC(=O)[C@H](CCCN=C(N)N)NC(=O)[C@@H]1CCCN1C(=O)[C@H](CCCN=C(N)N)NC(=O)[C@@H]1CCC(=O)N1)C(=O)N1CCC[C@H]1C(=O)N[C@@H](Cc1ccccc1)C(=O)O | x | x | x | x | x | -2%
Cc1[nH]n(-c2ccccc2)c(=O)c1C(c1ccccc1C(=O)O)c1c(C)[nH]n(-c2ccccc2)c1=O | -10% | 5 | -3% | -2% | -8 | 3%
COc1cccc(-c2cc(C(=O)O)no2)c1 | 0.56µM* | 0 | -1% | 5.6µM* | -1 | -8%
NCCC[C@@H](CC(=O)N[C@@H]1CCNC[C@H]1C(=O)N[C@H](CC(=O)N[C@@H](CCC(=O)O)CC(=O)O)Cc1ccccc1)NC(=O)C[C@H](Cc1c[nH]c2ccccc12)NC(=O)[C@@H]1CCCC[C@H]1N | -2% | -11 | -1% | -6% | x | 2%
COc1cccc(C2C3=C(Nc4[nH]n(-c5ccccc5)c(=O)c42)c2ccccc2C3=O)c1 (stereo not given) | 20µM* | -27 | 0% | -15% | u | -1%
COc1cccc(OC)c1C(=O)NC(=S)Nc1ccc(S(=O)(=O)Nc2nccs2)cc1 | -5% | -22 | x | x | x | 11%
CCN(C(=O)COC(=O)/C=C/c1ccc(O)c(OC)c1)C1CCS(=O)(=O)C1 (stereo not given) | 6% | -2 | -6% | u | -8 | 9%
CCCCOCCOCCOCc1cc2c(cc1CCC)OCO2 | 10µM* | x | -1% | -11% | x | -1%
O=C(CCCSc1nc2ccccc2s1)NCc1ccco1 | u | -8 | 5% | u | -2 | -4%
CC1CCN(C(=O)c2cc(-c3ccc(Cl)c(Cl)c3)on2)CC1 | u | -7 | 4% | 14µM* | 216 | 6%
COc1ccc(Nc2ccc(OC)cc2)cc1 | x | 1 | x | x | x | -8%
COc1cc2c(cc1OC)-c1c(oc3cc(O)cc(O)c3c1=O)CO2 | -4% | -15 | -5% | -16% | x | 3%
CC(=O)NC(=S)Nc1ccc(N2CCOCC2)c(S(=O)(=O)Nc2cc(Cl)ccc2Cl)c1 | 0.35µM* | -9 | x | x | x | 2%
O=C(O)C1C2C=CC(O2)C1C(=O)Nc1ccc2c(c1)OCCO2 (stereo not given) | 11µM* | 2 | -5% | -6% | -11 | -1%
Cc1ccc(N=Cc2cc(Br)cc(Cl)c2O)cc1 | 13% | -5 | x | x | x | -9%
O=C(Oc1csc(=S)n1C(=O)c1ccccc1)c1ccccc1 | 3.2µM* | 1 | 0% | 4.5µM* | 5 | -2%
Cc1cc2nc(N=C(N)N)nc(C)c2cc1C | 5% | 2 | x | x | x | 3%
